High-throughput results as filed in PubChem BioAssay.
HIF-2a block = inhibitors of HIF-2a; 786-0 RCC cells HIF-2a reporter, luciferase luminescence, overnight; inhibition, % at 18.8 µM; actives 0.72% (n = 360,000);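 active = inhibition of the luminescence signal of 40% or more relative to plate controls, in a single-dose primary screen at 18.75 µM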
KKLEB tox = counter-screen for CF NF-kB inhibitors: cytotoxicity | activity change (cytotoxicity), % at 5 µM | AID 602141 | actives 0.36% (n = 360,000) | KKLEB CF airway cells viability, ATPlite luminescence, overnight; stronger effect = lower value; cells stimulated with P. aeruginosa culture filtrate;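 active = corrected activity change at or below -50% at 5 µM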
TROY signal inh = TROY signaling inhibition; Q293 LMP1-TROYcd NF-kB luciferase reporter, 4 h; inhibition, % at 10 µM; actives 0.98% (n = 360,000);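 active = compounds whose plate-normalised and pattern-corrected inhibition of the luciferase reporter signal at the single screening dose is 50% or more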
TWEAK-Fn14 inh = TWEAK-Fn14 signaling inhibition | TWEAK-stimulated Fn14 reporter cells, luciferase luminescence, 8 h | inhibition, % at 10 µM | actives 2% (n = 360,000) | AID 1159606; in the data active = inhibition above about 50%
Peg3 prom inh = inhibitors of Peg3 promoter. HeLa PEG-Prom luciferase reporter, luminescence, overnight. inhibition, % at 20 µM. actives 1.7% (n = 360,000);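 active = inhibition of at least 50% at 20 µM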
CF NFkB inh = cystic fibrosis NF-kB activation inhibition; KKLEB NF-kB-GFP reporter, PAF-induced, GFP fluorescence overnight; actives 0.86% (n = 360,000); inhibition, % at 5 µM;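 active = at least 50% inhibition at 5 µM, scaled per plate between neutral and stimulator controls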;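 also: PAF is a Pseudomonas aeruginosa culture filtrate used as stimulus; plate controls were PAF-stimulated DMSO wells for no effect and unstimulated DMSO wells for full effect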
Active calls of the source: *; / = no result given. In the library only some 4% were active in any assay of this set; here they are far more common.

SMILES	HIF-2a block	KKLEB tox	TROY signal inh	TWEAK-Fn14 inh	Peg3 prom inh	CF NFkB inh
CN1OC[C@@H]2CN(S(=O)(=O)c3cccc(C(F)(F)F)c3)[C@H](c3ccc(N4CCCCC4)cc3)C[C@@H]21	0	2	11	-24	18	-10
C/C(CC(=O)Nc1ccc(N(C)C)cc1)=N\NC(=O)c1ccccc1O	2	-2	56*	24	18	3
O=C(c1cc(C2CC2)nc2ccccc12)N1N=C(C(F)F)CC1(O)C(F)F (configuration not stated)	18	4	-4	81*	21	4
CC(C)N(C)Cc1nnnn1CC(=O)NCCc1cccc(C(F)(F)F)c1	3	-11	-5	-5	19	16
COc1ccc(Cl)cc1NC(=O)CN(C)C(=O)Cn1cnc2c1c(=O)n(C)c(=O)n2C	11	-25	0	5	4	18
CC(CCC(C)C(C)(C)C)[C@@H]1CC[C@H]2C3C[C@H](OS(O)(=S)=S)[C@H]4C[C@H](OS(O)(=S)=S)[C@@H](OS(O)(=S)=S)C[C@]4(C)[C@H]3CC[C@]12C (stereo partly drawn) (tested in a mixture with another compound)	1	8	36	-58	58*	30
COc1ccc(NC(=O)Nc2cccc3c2O[C@H](CN(C)C(=O)Nc2ccc(OC)cc2)[C@@H](C)CN([C@H](C)CO)C3=O)cc1	-11	0	-24	-10	-9	5
COc1ccc(-n2cc(CNCC3CCOCC3)c(-c3cccc(F)c3)n2)cc1	-5	-4	-42	84*	-11	-8
C=C1CCC2C(C)(C)[C@H](O)CC[C@@]2(C)[C@@H]1COc1cc(=O)oc2ccccc12 (some centres not stated)	7	-8	31	0	44	29
COc1ccc(C(=O)N2CC3(C)CC2CC(C)(C)C3)cc1 (configuration not stated)	6	4	66*	6	16	-10
Cc1ccc(C(=O)Nc2ccccc2C(=O)O)cc1S(=O)(=O)NCc1ccccc1	-4	16	14	-6	11	-1
CC[C@]12c3[nH]c4ccc(OC)cc4c3CCN1C(=O)C(CC(=O)NCC13CC4CC(CC(C4)C1)C3)C[C@@H]2C(=O)N1CCN(C(=O)c2ccco2)CC1 (some centres not stated)	-3	-5	11	9	14	10
CCCC(=O)N1CCC1(C)C(=O)NS(=O)(=O)c1ccc(C(C)(C)C)cc1 (configuration not stated)	11	5	-1	1	2	-13
Cc1csc2c(N3CCN(C(=S)Nc4ccc(C(F)(F)F)cc4)CC3)ncnc12	1	-3	7	26	4	2
Cc1cccc(-n2c(-c3csc(C)c3C)n[nH]c2=S)c1	-19	4	3	92*	2	4
CCN1C[C@@H]2[C@@H]3C(=O)N(C)C(=O)[C@@H]3[C@](CC)(C1=O)N2C(=O)c1ccccc1	11	-7	13	-2	2	6
COC(=O)[C@@]12C[C@@H](CC(=O)NCCCN3CCCC3=O)C(=O)N(CCc3ccc(OC)c(OC)c3)C1=CCC(C)(C)C2	5	/	/	/	/	/
O=C(CN1C(=O)c2ccccc2C1=O)Nc1ccc(-c2nc3ccccc3o2)cc1	-14	11	/	72*	-17	12
O=C(C=Cc1cccc(O)c1)c1ccccc1O	-35	-16	-16	65*	45	28
Cc1cccc(-c2nnc(-c3ccc4ccccc4c3)o2)c1	-124	-4	23	55*	-222	-19
COc1cccc(O)c1CN1CCC(C(=O)Nc2ccc(-c3cccc(C)c3)cc2)CC1	-4	-32	40	30	106*	20
CCOC(=O)C1=C(C)N=C2c3ccccc3C(=O)C2C1c1ccc(Cl)cc1 (configuration not stated)	-6	-7	-1	6	20	-5
O=S(=O)(c1cccc2c(S(=O)(=O)N3CCCC3)cccc12)N1CCCC1	8	9	7	-19	8	-22
CC(=O)/C(N=Nc1ccc2c(c1)OCCO2)=C(\C)O	-73	4	27	77*	-25	-21
c1ccc2c(c1)ccn1c(Cc3ccsc3)c(C3CCCCC3)nc21	-28	/	-11	5	/	/
SMILES	HIF-2a block	KKLEB tox	TROY signal inh	TWEAK-Fn14 inh	Peg3 prom inh	CF NFkB inh
CCCc1sc(N/N=C/c2ccccn2)nc1-c1ccc(F)cc1	-95	-51*	-9	-20	-42	36
CCCCC(=O)NC(c1ccc(C(C)C)cc1)c1ccc2cccnc2c1O (configuration not stated)	13	-15	16	22	53*	-8
COC(=O)Cc1ccc(NC(=S)N2CCN(c3ccccn3)CC2)cc1	8	-3	18	-8	-2	-11
O=C(CCC(=O)Nc1ccccc1)N/N=C/c1cccnc1	13	8	4	-3	13	-1
Cc1cccc(/C=C2/Sc3ccc(C(=O)NCCCN4CCOCC4)cc3NC2=O)c1	13	-5	23	-14	65*	16
COc1ccc([N+](=O)[O-])cc1NCC(=O)Nc1cccc(S(=O)(=O)N2CCCC2)c1	-9	8	5	7	25	-50
CC(=O)Nc1ccc(NC2=Nc3ccccc3N3C2=Nc2c(c(C)nn2-c2ccccc2)C3c2ccccc2)cc1 (configuration not stated)	-12	15	27	96*	90*	3
COc1ccc(NC(=O)COc2ccc(Br)cc2)c(OC)c1	-79	6	9	6	-72	13
COc1cccc(C(=O)Nc2ccc(NC(=O)C(C)(C)C)cn2)c1	-21	-10	65*	75*	-14	6
CCCCC[C@H](O)/C=C/C1C(=O)C=C[C@H]1C/C=C\CCCC(=O)OC (some centres not stated)	17	2	12	59*	95*	48
O=C1c2cccc3c([N+](=O)[O-])ccc(c23)C(=O)N1c1ccccn1	26	-2	30	-111	94*	-25
CCOc1ccc(NC(=O)c2ccccc2OCC(=O)c2ccc(C)cc2)cc1	4	-53*	-30	-58	-1	43
Cc1cc(Cl)c2oc(C(=O)N3CCN(c4ccncc4)CC3)c(C)c2c1	22	-12	-6	-1	92*	18
COc1cc(C(=O)NC(=S)NNC(=O)c2ccc3c(c2)OCO3)cc(OC)c1OC	13	7	-19	-37	19	-3
CCOc1c(Cl)cc(CNc2ccc(S(N)(=O)=O)cc2)cc1OC	10	1	17	-2	20	-3
COc1ccc(-n2c(-c3cc(-c4ccccc4)sc3N)n[nH]c2=S)cc1	-6	20	-18	-25	87*	-38
CCOC(=O)C1=CNS(=O)(=O)NC1c1ccccc1 (configuration not stated)	-1	3	2	8	11	-2
O=c1[nH]c(CN2CCCCC2)ccc1O	20	-1	2	-6	-8	-16
COc1ccccc1-c1noc2c1C(=O)N(Cc1cn(Cc3ccccc3)nn1)CC2	7	6	4	5	20	-26
COC(=O)C1=C(C)N(Cc2ccccc2)C(=NCc2ccco2)N[C@H]1c1cccc(F)c1	10	-1	8	9	-8	-4
CC(C)C[C@@H](COCc1cccc(C(F)(F)F)c1)N1CCN(C(=O)c2ccc(C(F)(F)F)cc2)CCC1=O	6	/	18	14	/	/
